EWS-Fli inh: inhibitors of EWS/Fli oncoprotein transcriptional activity; A673 NR0B1-luciferase reporter, viability-normalised; inhibition, % at 12.6 µM; hit rate 0.67% among 350,000; AID 651661;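 active = mean inhibition of at least 50% after viability correction, with every replicate also passing that limit; inconclusive = mean reaches 50% but only one of two replicates passes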;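 also: firefly luciferase signal divided by Alamar Blue viability fluorescence both relative to DMSO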
Shn3 3UTR inh: inhibitors of Schnurri-3 3'UTR reporter in osteoblasts. hit rate 0.52% among 360,000. inhibition, % at 12.5 µM. AID 588674. Clone20 osteoblast Shn3 3'UTR firefly luciferase, 24 h;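 active = mean inhibition of at least 75% with every replicate also reaching 75%; inconclusive = mean inhibition at least 75% but some replicate below; inactive = mean inhibition below 75%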;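 also: 0% = median of neutral control wells and 100% = pilot-screen positive control compound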
PAX8 inh HTS: inhibitors of PAX8 transcriptional activity in RMG-I cells | hit rate 1.2% among 360,000 | RMG-I TPO-luciferase reporter, SteadyGlo, 24 h | inhibition, % at 12.6 µM;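 active = mean replicate inhibition at least 60% with every replicate also reaching 60%; inconclusive = only one of the two criteria is met; inactive = mean below 60% and not all replicates reaching 60%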;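 also: luciferase light reporting Pax8 driven TPO promoter activity; plate controls were median of neutral control wells for no effect and mitoxantrone controls for full effect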
LGR2 inh: blocks bursicon-induced cAMP signaling via Drosophila LGR2; hit rate 0.35% among 380,000; HEK293 LGR2, CRE-luciferase, bursicon-stimulated, 4 h; inhibition, % at 9.99 µM;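 active = drop in luminescence signal, shown as inhibition above about 50% in the replicate tests, limit read from the data, passing the limit was not always enough; inconclusive = probably only some replicates passing the limit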;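 also: agonist challenge used bursicon conditioned medium at about half maximal strength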
MITF TRPM1 inh: inhibitors of MITF-driven TRPM1 promoter in melanoma cells | SK-MEL-5 TRPM1 promoter luciferase, 24 h | inhibition, % at 12.5 µM | hit rate 0.83% among 330,000;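 active = mean inhibition across replicates of 60% or more, whatever share of single replicates reaches that level; inconclusive = some that reach 60%, reason not given; inactive = mean inhibition across replicates below 60%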
LMP1 NFkB inh: inhibitors of Epstein-Barr LMP1-induced NF-kappaB reporter | LMP1-induced NF-kappaB luciferase reporter cells, luminescence | inhibition, % at 12.5 µM | hit rate 0.69% among 350,000; in the data active = inhibition above about 41%; inconclusive = no clear call, values can overlap the other calls;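 also: 0% = neutral control wells and 100% = reference inhibitor control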
* marks the source's active call; other numbers are inactive results; ? = inconclusive; nt = no result shown. An excerpt weighted towards active compounds, which were near 2.2% of everything screened.

SMILES | EWS-Fli inh | Shn3 3UTR inh | PAX8 inh HTS | LGR2 inh | MITF TRPM1 inh | LMP1 NFkB inh
C/C(=N\Nc1cccc2cccnc12)c1ccccc1O | -10.8 | -43.1 | -59.3 | -46.4 | -3.2 | -83.5
Cc1ccc(NS(=O)(=O)c2ccc(NC(=O)C(C)Sc3ccc(Cl)cc3)cc2)c(C)c1 (stereo unspecified) | 13.8 | 37.4 | 9.3 | 9.8 | 10.5 | 60.5*
O=C(NC[C@@H]1CC[C@@H]2[C@@H](CN2S(=O)(=O)c2ccccc2[N+](=O)[O-])O1)C1CCOCC1 | -4.1 | nt | nt | nt | nt | nt
C[C@H](CO)N1C[C@H](C)[C@@H](CN(C)Cc2cccnc2)Oc2ncc(C#CC3CCCCC3)cc2C1=O | 47.3 | nt | 28.5 | nt | nt | nt
O=C1C=C(c2ccc3ncccc3c2)C[C@@H](c2ccc3c(c2)OCO3)C1 | 62.6* | -19.3 | 14.5 | 1.7 | 12.3 | 2.0
CCOC(=O)C1CCN(S(=O)(=O)Cc2ccccc2)C1=O (stereo unspecified) | nt | -3.2 | nt | 9.3 | -0.6 | 42.8*
COc1ccc(OC)c(NC(=O)C2(C)CCN2Cc2cccc(OC)c2F)c1 (stereo unspecified) | 5.5 | 21.6 | 8.5 | 4.6 | nt | nt
COc1ccc(CN(C)C[C@@H]2Oc3ccc(NC(=O)NC4CCCCC4)cc3CC(=O)N([C@H](C)CO)C[C@@H]2C)cc1 | nt | nt | -2.6 | 6.7 | nt | nt
COc1cccc(NC(=O)CNC(=O)c2ccccc2)c1 | nt | -45.8 | nt | -16.5 | -33.6 | -19.0
NC(Cc1ccc(C(F)(F)F)cc1)c1csc(NC(=O)Nc2ccccc2Oc2ccccc2)n1 (stereo unspecified) | 23.4 | 48.6 | 25.0 | -6.6 | nt | nt
CC(=O)N1CCN(CC(=O)Nc2ccccc2Sc2ccc(Cl)cc2)CC1 | 8.2 | 25.2 | -0.7 | 5.3 | 8.3 | -8.3
Cc1ccc(C(=O)NCCc2ccccc2)cc1 | nt | 21.0 | nt | nt | 37.6 | 57.3*
O=C(Nc1ccccn1)NC1CCS(=O)(=O)C1 (stereo unspecified) | nt | 19.4 | 25.8 | -6.8 | 6.2 | -2.0
CN1[C@@H]2Cn3c(ccc(-c4ccccc4)c3=O)[C@H]1[C@@H](C(=O)NC1CCCCC1)[C@@H]2CO | 7.7 | nt | 88.6* | -3.6 | nt | nt
CC(O)(c1ccncc1)c1nc(-c2cccc(C(F)(F)F)c2)cs1 (stereo unspecified) | 0.6 | 85.2* | -3.2 | 1.4 | nt | nt
COc1ccc(S(=O)(=O)N2CCCCN3[C@H](CO)[C@@H](c4ccc(C#CC(C)C)cc4)[C@@H]3C2)cc1 | 6.7 | nt | -22.7 | 1.8 | nt | nt
O=C(N[C@@H]1C=C[C@@H](CC(=O)N2CCc3ccccc3C2)O[C@@H]1CO)C1CCOCC1 | nt | nt | nt | 17.1 | nt | nt
CO[C@@H]1CN(C)C(=O)c2ccc(NC(=O)C3CC3)cc2OC[C@H](C)N(Cc2nccs2)C[C@@H]1C | -10.8 | nt | 7.6 | -11.3 | nt | nt
O=C(Nc1ccccc1F)N1C[C@@H]2N[C@H](C1)C2c1ccc(/C=C/c2ccccc2)cc1 (stereo partly specified) | -20.9 | nt | -51.3 | 8.5 | nt | nt
CCOC1CCCC(n2cnc3c(=S)nc[nH]c32)O1 (stereo unspecified) | -1.2 | 2.1 | 83.2* | -11.8 | -2.4 | -0.5
Cc1ccc(S(=O)(=O)Nc2ccc3c(c2)C(=O)N([C@@H](C)CO)C[C@H](C)[C@H](CN(C)Cc2ccc(C(F)(F)F)cc2)OCCCC[C@H](C)O3)cc1 | 5.8 | nt | 108.4* | -5.9 | nt | nt
CCOC(=O)/C(=C\c1ccc(OC(F)F)cc1)C1=Nn2c(nnc2-c2ccc(Cl)cc2)SC1 | nt | 94.6* | nt | nt | 98.9* | -9.6
CCSc1nnc(NC(=O)c2nc(S(=O)(=O)Cc3ccc(F)cc3)ncc2Cl)s1 | nt | 95.8* | 6.6 | -23.7 | 40.3 | 5.5
O=C(/C=C/c1cccc([N+](=O)[O-])c1)c1ccco1 | 57.5* | -11.1 | -29.0 | -15.1 | 9.2 | 8.8
CO[C@@H]1CN(C)C(=O)c2ccc(NS(C)(=O)=O)cc2OC[C@H](C)N(Cc2ccccn2)C[C@H]1C | -6.3 | nt | nt | -7.0 | nt | nt
SMILES | EWS-Fli inh | Shn3 3UTR inh | PAX8 inh HTS | LGR2 inh | MITF TRPM1 inh | LMP1 NFkB inh
Cc1ccc(C)c(NC(=S)NC(NC(=O)Cc2cccc3ccccc23)C(Cl)(Cl)Cl)c1 (stereo unspecified) | nt | 55.4 | nt | nt | 77.2* | -73.3
C[C@@H]1CCCCO[C@H](CN(C)Cc2ccc3c(c2)OCO3)[C@@H](C)CN([C@@H](C)CO)C(=O)c2cc(NC(=O)Nc3ccc(C(F)(F)F)cc3)ccc2O1 | 69.4* | nt | 101.3* | nt | nt | nt
O=C(O)c1cn2c3c(ccc(Cl)c3c1=O)OCC2 | 7.2 | -10.5 | 7.0 | -6.9 | -2.3 | 51.5*
COc1ccccc1N1CCN(C2CCN(C(=O)c3ccc(F)cc3)CC2)CC1 | 4.4 | -18.6 | 10.1 | 5.9 | -0.6 | -15.5
CNC[C@@H]1OCCCC[C@@H](C)Oc2ccc(NS(=O)(=O)c3ccc(F)cc3)cc2C(=O)N([C@@H](C)CO)C[C@H]1C | 12.9 | nt | -34.7 | -9.6 | nt | nt
COc1cc2c(c(OC)c1OC)-c1ccc(NC(=O)c3ccccc3)c(=O)cc1[C@@H](NC(C)=O)CC2 | 53.9* | -1.7 | 59.9 | 12.7 | 3.0 | -1.0
COc1ccc(OC)c(/C=C/C(=O)N2C(=O)c3cccc(N)c3C2=O)c1 | 10.0 | 91.8* | 8.1 | -5.7 | 54.7 | -31.8
O=C(CC1CC1)N1CC2(C1)[C@@H](c1ccccc1)[C@H](CO)N2C(=O)c1cnccn1 | -10.8 | nt | nt | 5.3 | nt | nt
COc1ccc(F)cc1CSc1nnnn1-c1ccc(O)cc1 | 8.4 | 32.1 | 25.5 | 8.8 | 10.1 | -6.4
COc1ccc(N(Cc2cc(=O)[nH]c3ccccc23)C(=O)CCl)cc1 | 65.8* | 7.6 | -0.3 | 16.4 | 85.3* | 1.8
O=[N+]([O-])c1ccc(NC(c2ccccc2)c2ccc3cccnc3c2O)cc1 (stereo unspecified) | 12.7 | 91.1* | 83.4* | 26.8 | 74.1* | 57.2*
Cc1nnc(NC(=O)c2ccc3c(c2)OCO3)s1 | -77.0 | -33.9 | -110.1 | 3.7 | -47.3 | -12.7
CCCNC(=O)N1CC2(C1)CN(C(=O)CC)[C@@H](CO)c1[nH]c3cc(OC)ccc3c12 | -11.6 | nt | nt | -9.0 | nt | nt
COc1ccc2c(COC(=O)CNC(=O)C34CC5CC(CC(C5)C3)C4)cc(=O)oc2c1 | 5.4 | -6.9 | 121.5* | -4.7 | -8.0 | -0.3
C[C@H](CO)N1C[C@H](C)[C@@H](CN(C)C(=O)c2ccccc2)Oc2cc(C#CC3(O)CCCC3)ccc2S1(=O)=O | 0.2 | nt | nt | 23.2 | nt | nt
Oc1ccc(-c2cnc3ccccc3n2)cc1 | -63.6 | -62.2 | -185.2 | -45.0 | -99.0 | 2.8
CN(CC(=O)Nc1cccc(F)c1)CC(=O)N(C)CC(=O)Nc1ccccc1Br | 0.2 | -21.0 | 17.5 | 2.8 | 10.4 | 73.0*
